An excerpt weighted towards active compounds, which were near 11% of everything screened.
3T3 cytotox: Cytotoxic Profiling in NIH 3T3 Cell Line of Diverse Libraries Using Quantitative High-Throughput Screening; 94,000 tested, 4.3% active; Potency, µM (doses to about 96.7 µM), most hits filed as inhibitors; NIH 3T3 viability, CellTiter-Glo ATP luminescence, 48-72 h; further: nearly all actives have a fitted effect of over 55% in size
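Cells were seeded at 400 per well, treated with pin-transferred compound, and kept 48 or 72 hr at 37 °C before CellTiter-Glo addition and luminescence imaging of cellular ATP.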
Luciferase inh: Firefly luciferase inhibition profiling of diverse chemical library using quantitative high-throughput screening; 76,000 tested, 2.5% active; purified P. pyralis luciferase, luminescence, biochemical; Luciferin 4-monooxygenase (Photinus pyralis), P08659; Potency, µM (highest dose often 115 µM), hits mostly inhibitors; further: nearly all actives have a fitted effect of over 65% in size
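FLuc 10nM, D-luciferin 10uM, ATP 10uM, Mg acetate 10mM, Tris acetate pH 7.5, Tween/BSA; cpd qHTS; enzyme added last; CCD luminescence.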
NPR1 antag: Natriuretic polypeptide receptor (hNpr1) antagonism - Primary qHTS | Potency, µM (titrated, usually from 46.3 µM), most hits filed as inhibitors | AID 1347048, 2019 | 76,000 tested, 1.6% active | HEK293 hNpr1 GloSensor cGMP, ANP-stimulated luminescence | Atrial natriuretic peptide receptor 1 (Homo sapiens), P16066; calls by dose curve; further: nearly all actives have a fitted effect of over 60% in size
Target sequence (P16066 whole entry, looked up): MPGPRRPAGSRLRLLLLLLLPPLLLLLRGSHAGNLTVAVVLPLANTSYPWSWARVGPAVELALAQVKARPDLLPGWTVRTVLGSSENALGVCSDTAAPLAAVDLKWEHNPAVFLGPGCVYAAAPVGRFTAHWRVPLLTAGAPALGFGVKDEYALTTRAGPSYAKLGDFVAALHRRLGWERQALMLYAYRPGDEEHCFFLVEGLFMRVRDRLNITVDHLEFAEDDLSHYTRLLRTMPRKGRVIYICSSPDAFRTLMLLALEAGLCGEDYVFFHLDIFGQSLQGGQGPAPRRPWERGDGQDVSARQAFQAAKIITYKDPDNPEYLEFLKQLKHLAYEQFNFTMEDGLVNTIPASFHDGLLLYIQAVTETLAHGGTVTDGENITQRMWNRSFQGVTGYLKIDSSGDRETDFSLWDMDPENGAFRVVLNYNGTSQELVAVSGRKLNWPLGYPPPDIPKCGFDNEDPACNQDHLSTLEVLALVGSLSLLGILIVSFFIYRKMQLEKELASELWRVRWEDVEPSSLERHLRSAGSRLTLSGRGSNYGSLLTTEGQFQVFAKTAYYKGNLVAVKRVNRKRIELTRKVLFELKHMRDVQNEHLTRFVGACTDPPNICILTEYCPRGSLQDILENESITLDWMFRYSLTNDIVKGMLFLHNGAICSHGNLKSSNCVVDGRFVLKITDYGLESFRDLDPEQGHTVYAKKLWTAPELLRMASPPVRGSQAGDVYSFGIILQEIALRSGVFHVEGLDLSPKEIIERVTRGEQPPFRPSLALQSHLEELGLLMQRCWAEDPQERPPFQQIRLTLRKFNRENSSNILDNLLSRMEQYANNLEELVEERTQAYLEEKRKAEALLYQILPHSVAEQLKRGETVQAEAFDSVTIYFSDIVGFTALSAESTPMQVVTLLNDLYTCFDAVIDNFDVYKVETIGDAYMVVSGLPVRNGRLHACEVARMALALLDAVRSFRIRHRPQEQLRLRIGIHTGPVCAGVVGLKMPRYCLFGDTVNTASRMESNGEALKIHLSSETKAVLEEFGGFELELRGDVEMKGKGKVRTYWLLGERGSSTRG
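HEK293 cells stably expressing human Npr1 and cGMP GloSensor pGS-40F, loaded 2 h with 2% GloSensor reagent, given compound 30 min at room temperature. Luminescence read before and 20 min after 0.1 nM hNppA.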
HEK293 tox: Cytotoxic Profiling in HEK 293 Cell Line of Diverse Libraries Using Quantitative High-Throughput Screening. HEK 293 viability, ATP luminescence (CellTiter-Glo), 48-72 h. Potency, µM (series often up to 115 µM), usual class: inhibitors. 94,000 tested, 6.6% active; further: nearly all actives have a fitted effect of over 60% in size
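CellTiter-Glo luminescence (cellular ATP) was read after 48 or 72 hr of compound exposure at 37 degree Celsius. Cells were HEK 293 plated at 250 cells/well.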
Large screens that a line does not name were inactive. Unless noted, the call rests on the fitted dose curve; in most records, active means well fitted curve in the direction sought with a large enough effect; inconclusive means small, poorly fitted or top-dose-only effect, or another doubt; inactive means no such curve, though single readings can be large; an effect the other way counts as inactive or inconclusive.

COc1ccc(Nc2ncc(-c3cccnc3)c3c2OCC3)cc1	3T3 cytotox inconclusive, Luciferase inh 12.6µM, HEK293 tox inconclusive
O=C(c1ccc(Cl)nc1)N1CCC2(C1)C(=O)N(CCc1ccccc1)c1ccccc12 (centres undefined)	3T3 cytotox inconclusive, HEK293 tox inconclusive
O=C1COc2ccc(N3CCCC3)nc2CN1Cc1ccccc1	3T3 cytotox inconclusive, HEK293 tox inconclusive
COC(=O)CNC(=O)c1cn2cc(-c3ccc(OC)cc3)sc2n1	3T3 cytotox inconclusive (no result: Luciferase inh, NPR1 antag)
COc1cccc(S(=O)(=O)N2C[C@@H](Oc3ccccc3)C[C@@H]2C(=O)N2CCOCC2)c1	none
Cc1ccc(-c2noc([C@@H]3CCCN3C(=O)c3cc(F)ccc3Cl)n2)cc1	3T3 cytotox inconclusive, HEK293 tox inconclusive
O=[S+]([O-])(CCC(F)(F)F)NC1CCN(Cc2cccc(-c3cccs3)c2)CC1	3T3 cytotox 22µM, HEK293 tox inconclusive (no result: Luciferase inh, NPR1 antag)
C=CCN1CC(COc2ccccc2)Oc2nc(C)ccc2C1=O (centres undefined)	3T3 cytotox inconclusive (no result: Luciferase inh, NPR1 antag)
COc1ccc(C2CC(C(=O)NCc3ccccc3)CN(C(=O)C3CC3)C2)cc1OC (centres undefined)	3T3 cytotox inconclusive, HEK293 tox inconclusive
c1ccc(CN2CCC(Oc3cnc4c(ccn4-c4cncnc4)c3)CC2)cc1	3T3 cytotox inconclusive, HEK293 tox 100µM
Cc1cc(N2CCC(NCc3nc[nH]c3C)CC2)nc(-c2ccccc2O)n1	3T3 cytotox 35µM, HEK293 tox inconclusive
CC(=O)c1cccc(NC(=O)O[C@@H]2CO[C@H]3[C@@H]2OC[C@@H]3NC(=O)Nc2ccccc2)c1	HEK293 tox inconclusive
O=C(Nc1ncc(-c2ccccc2)c2c1OCC2)c1cn[nH]c1	3T3 cytotox inconclusive
CC(C)[C@@H]1C[C@@H]2C[C@@H](NCc3ccccc3)C[C@]2(c2ccccc2)CO1	3T3 cytotox inconclusive, HEK293 tox 79.4µM (no result: Luciferase inh, NPR1 antag)
CC(=O)N1CCC(=O)N(CC2CC2)Cc2cc3c(cc21)OCO3	HEK293 tox inconclusive (no result: Luciferase inh, NPR1 antag)
Cc1ccccc1C(=O)N1CCC(N2C(=O)c3c(c(C)nn3-c3ccccc3)C2C)CC1 (centres undefined)	3T3 cytotox inconclusive, HEK293 tox 44.7µM (no result: Luciferase inh, NPR1 antag)
Cc1noc(C)c1-c1cnc(Nc2ccc(F)c(Cl)c2)c2c1CCO2	3T3 cytotox inconclusive, Luciferase inh 14µM, NPR1 antag inconclusive, HEK293 tox 71µM
CCCCNC(=O)c1cccc2c1CCN2S(=O)(=O)c1ccc(C)cc1	3T3 cytotox inconclusive, NPR1 antag inconclusive, HEK293 tox 18µM
c1cnc2nc(-c3c[nH]c4ccccc34)[nH]c2c1	3T3 cytotox inconclusive, Luciferase inh 45µM, HEK293 tox inconclusive
O=C(NC1CC1)c1nc(-c2cccc(C(F)(F)F)c2)c2cnccn12	HEK293 tox 79.4µM
CC1=Nc2cc(C(=O)NCCCN(C)C)ccc2Sc2ccc(Cl)cc21	3T3 cytotox 22µM, HEK293 tox 25µM
COc1ccc(Nc2ccnc(N3CCCC(C(=O)NCc4ccccc4Cl)C3)n2)cc1 (centres undefined)	3T3 cytotox 35µM, HEK293 tox 35µM (no result: Luciferase inh, NPR1 antag)
CN1CCN(c2ccc(-c3nccc4c(=O)cc(N(C)C5CCOCC5)oc34)cn2)CC1	3T3 cytotox 89µM
CN(C)c1ccc(CN2CCCC3(C2)C(=NC2CCCCC2)NC(=O)N3c2cccnc2)cc1 (centres undefined)	HEK293 tox inconclusive (no result: Luciferase inh, NPR1 antag)
Fc1ccc(-c2cnc3n2C[C@H](CN(Cc2ccccc2)Cc2ccccc2)OC3)cc1	3T3 cytotox 28.2µM, HEK293 tox 35.5µM
CN1C(=O)CCC2(CNC(=O)CCc3ccccc3)CCC=C12 (centres undefined)	none (no result: Luciferase inh, NPR1 antag)
O=C(NCc1cccs1)C1CCc2sc(C(=O)N3CCCCCC3)cc2C1 (centres undefined)	3T3 cytotox inconclusive, HEK293 tox inconclusive
COc1ccc(NC(=O)O[C@@H]2CO[C@H]3[C@@H]2OC[C@@H]3NCc2ccc(-c3ccccc3)cc2)cc1	3T3 cytotox inconclusive, Luciferase inh inconclusive, NPR1 antag 5.6µM, HEK293 tox 35µM
COc1ccccc1Nc1ccnc(N2CCC(NC(=O)c3ccc(F)cc3)CC2)n1	none (no result: Luciferase inh, NPR1 antag)
O=C(C1=NO[C@@H]2CN(Cc3ccc(F)cc3)C[C@H]12)N1CCN(c2ccccn2)CC1	3T3 cytotox inconclusive, HEK293 tox inconclusive
Cn1ncc2c(C(=O)NCCc3ccc(Cl)cc3)cc(-c3ccccc3C(F)(F)F)nc21	3T3 cytotox 31.6µM, HEK293 tox 39.8µM (no result: Luciferase inh, NPR1 antag)
Cn1ncc2c(C(=O)NCc3cccnc3)cc(-c3cccc(C(F)(F)F)c3)nc21	3T3 cytotox inconclusive, HEK293 tox 50.1µM (no result: Luciferase inh, NPR1 antag)
O=C(c1cccc2ncccc12)N1CCC2(CC1)Nc1ccccc1NC2=O	HEK293 tox inconclusive
O=C(NCc1cccnc1)c1cc(-c2ccccc2F)cc2c1OCCN2Cc1cccnc1	3T3 cytotox inconclusive, HEK293 tox inconclusive
OC[C@@H]1O[C@H](CN(Cc2cccc(Cl)c2)Cc2cccc(Cl)c2)[C@H](N2CCN(c3ccccn3)CC2)[C@@H]1O	3T3 cytotox inconclusive, HEK293 tox inconclusive
COc1ccc(-n2cc(CN3CCCN(C)CC3)c(-c3cccc(F)c3)n2)cc1	3T3 cytotox 45µM, HEK293 tox inconclusive
COc1ccc(-c2[nH]nc3ncc(C(=O)Nc4ccn(C)n4)nc23)c(C)c1	3T3 cytotox inconclusive, HEK293 tox 89µM
CN1C[C@@H](NC(=O)c2ccccn2)C[C@H]1c1nc(-c2ccc3ccccc3c2)no1	3T3 cytotox inconclusive, Luciferase inh 32µM, HEK293 tox inconclusive
CCN1c2cc(C(=O)Nc3ccc(Cl)c(C)c3)ccc2C(=O)N2CCCCCC21 (centres undefined)	3T3 cytotox inconclusive, HEK293 tox inconclusive
Cc1noc2c(NCc3ccccc3)cc(-c3cccnc3)nc12	3T3 cytotox inconclusive
CC(C)CNC(=O)C1CCN(C(=O)c2ncn3c2COC(c2ccc(F)cc2)C3)CC1 (centres undefined)	Luciferase inh inconclusive
CCCOc1cccc(-c2cc3c(cc2OC)C(CO)CC(C)(C)CO3)c1 (centres undefined)	3T3 cytotox 31.6µM, HEK293 tox 35.5µM (no result: Luciferase inh, NPR1 antag)
COc1ccc(-c2noc([C@@H]3C[C@H](NCc4ccc(F)cc4)CN3C)n2)cc1	3T3 cytotox inconclusive, Luciferase inh 63µM, HEK293 tox 100µM
C=CCC(=O)N1CCCC1C(=O)Nc1ccc(-c2cccc(OC)c2)cc1 (centres undefined)	Luciferase inh 25.1µM, HEK293 tox inconclusive
CCOc1ccccc1C(=O)N1CCC2(CC1)NC(=O)N(Cc1ccccc1)C2=O	none

Screening results (PubChem BioAssay)
